Results: PubChem BioAssay (NCI)
Compounds without any hit were thinned out: in the full panel of roughly 83,000, 20% have a hit.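 Interpretation: 100, growth as untreated; towards 0, rising growth inhibition; 0, no net growth; 0 to -100, cell death. Compounds scoring below 10 were considered active.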 A number with no mark means an inactive call. Calls of active or inactive are those of the source.

Each compound was assayed on CCRF-CEM leukemia (assay: NCI-60 one-dose screen, 48 h (100 = growth as untreated, 0 = no growth, -100 = all killed)). Conditions: 10 µM.
For `CCOS(=O)(=O)c1c(C(C)C)cc(C(C)C)cc1C(C)C`, the growth was 121%. `CC(C)CCN(CCC(C)C)CC(=O)Nc1ccc(S(=O)(=O)c2ccc(NC(=O)CN(CCC(C)C)CCC(C)C)cc2)cc1` was tested, and the growth was 2% (active). For `O=C(N/N=C/c1cc([N+](=O)[O-])ccc1O)c1cccc2ccccc12`, the growth was -8.77% (active). Compound `C1CN(CC2CCC(CN3CCOCC3)O2)CCO1` (configuration not stated) has a growth of 50.4%. `Cc1cc(=O)n2nnc3cc(Cl)c(Cl)cc3n12` showed a growth of 23.1%. `Cc1c(Cl)cccc1NC(=O)CN1CCOCC1` was tested, and the growth was 97.2%. `O=C(Nc1nc(-c2ccccc2)nc2c1sc(=S)n2-c1ccccc1)C(F)(F)F` gave a growth of 80.8%. For `CCN(CC)CCOc1cccc2c1C(=O)c1ccccc1C2=O`, the growth was 92.6%. With `COc1cc(OC)c2c(=O)c(O)c(-c3ccccc3)oc2c1` the growth was 47.8%. `COc1cc(-c2nn(-c3ccc(NC(=O)NCCNS(=O)(=O)c4ccc(F)cc4)cc3)cc2-c2ccncc2)ccc1Cl` was tested, and the growth was 9.28% (active). Work on `O=C1CSC(=S)N1/N=C/c1ccc(Cl)s1` yielded a growth of 98.6%. Compound `O=C(CC(CC(=O)c1ccccc1)c1ccccc1O)c1ccccc1` has a growth of 98.6%. `CCOC(=O)c1cc(C(=O)c2cc(OC)cc(OC)c2)n2nc(C)ccc12` was tested, and the growth was 13.7%. With `CC(CN(C)C)Oc1ccc(OC(C)CN(C)C)c2c1C(=O)c1ccccc1C2=O` (configuration not stated) the growth was 28.9%. `COc1cc(-c2nn(-c3cccc(NC(=O)NCCNC(=O)c4cccc(C(F)(F)F)c4)c3)cc2-c2ccncc2)ccc1Cl` gave a growth of 20.6%. In the case of `Cc1ccc(NCCNCC(C)(C)O)c2c(=O)c3ccc(Cl)cc3sc12`, the growth is reported as -14.4% (active). In the case of `CNS(=O)(=O)Oc1ccc(-c2sc3cc(OS(=O)(=O)NC)ccc3c2C(=O)c2ccc(OCCN3CCCCC3)cc2)cc1`, the growth is reported as 46.5%. For `CN(C)CCOc1ccccc1NC1=C(Cl)C(=O)C(Nc2ccccc2OCCN(C)C)=C(Cl)C1=O`, the growth was 4.28% (active). `COc1cc(-c2nn(-c3cccc(NC(=O)CCNc4ccc(N5CCOCC5)cc4)c3)cc2-c2ccncc2)ccc1Cl` gave a growth of 10.9%. Work on `C=CCSC(CC)(CC)C(=O)NC` yielded a growth of 101%. With `Cc1c(Cl)cccc1NC(=O)CCCl` the growth was 84.7%. `CC(=O)C1N=NCC1c1ccccc1` (configuration not stated) gave a growth of 104%. `CCN(CC)CCOc1cccc2c1C(=O)c1cccc(OCCN(CC)CC)c1C2=O` gave a growth of 22.3%. Work on `N#CCc1csc(Cc2ccccc2)n1` yielded a growth of 94.2%. With `CCN(CC)CC(=O)N(CC)c1ccc(C)c(Cl)c1` the growth was 93.8%.

What follows are compounds tested on MOLT-4 leukemia in the same assay as above. Conditions: 10 µM.
For `CCOS(=O)(=O)c1c(C(C)C)cc(C(C)C)cc1C(C)C`, the growth was 97.6%. For `O=C(N/N=C/c1cc([N+](=O)[O-])ccc1O)c1cccc2ccccc12`, the growth was 9.21% (active). In the case of `COc1cc(Cc2cc(-c3ccccc3)n[nH]c2=O)cc(OC)c1OC`, the growth is reported as 30.9%. `Cc1cc(=O)n2nnc3cc(Cl)c(Cl)cc3n12` showed a growth of 59.2%. Work on `CC(=O)N[C@H](C(=O)N[C@@H](CCCNC(=N)N)C(=O)N[C@@H](CCCCN)C(=O)N[C@@H](CCCNC(=N)N)C(=O)N[C@]1(C)CCCCCC/C=C\CCC[C@@](C)(C(=O)N[C@@H](CCCNC(=N)N)C(=O)N[C@@H](CCC(=O)O)C(=O)N[C@@H](CC(C)C)C(=O)N[C@H](C(=O)N[C@@H](CCC(=O)O)C(N)=O)C(C)C)NC(=O)[C@H](CCC(N)=O)NC(=O)[C@H](CC(C)C)NC(=O)[C@H](CC(C)C)NC(=O)[C@H](CCCNC(=N)N)NC(=O)[C@H](CCCNC(=N)N)NC(=O)[C@H](CC(C)C)NC1=O)C(C)C` yielded a growth of 34.6%. With `Cc1ccc(/C=C2/C(=O)N(C)c3ccc(S(=O)(=O)Nc4ccc(C(C)(C)C)cc4)cc32)s1` the growth was 73.3%. Compound `O=C(CCn1cnc2c(cc(-c3ccccc3)n2-c2ccccc2)c1=O)Nc1ccc(F)cc1` has a growth of 85.5%. Work on `Cc1c(Cl)cccc1NC(=O)CN1CCOCC1` yielded a growth of 82.3%. With `CC(C)(C)OC(=O)CN1CCc2c(sc3ncnc(N/N=C/c4cccc5ccccc45)c23)C1` the growth was 9.27% (active). With `CCn1c(SCc2ccc(C)cc2)nnc1-c1nn(-c2ccc(Cl)cc2Cl)c(-c2ccc(Cl)cc2)c1C` the growth was 2.46% (active). Compound `O=C(Nc1nc(-c2ccccc2)nc2c1sc(=S)n2-c1ccccc1)C(F)(F)F` has a growth of 77.2%. In the case of `Cc1c[nH]c(=O)n(Cc2nnc(CCC(=O)c3nc4ccccc4[nH]3)o2)c1=O`, the growth is reported as 9.42% (active). Work on `CCCCN(CCCC)C(=O)[C@H](CC)[C@@H]1CC[C@@H](C)[C@@H]([C@H](C)[C@@H](O)[C@@H](C)C(=O)[C@H](CC)C2O[C@]3(C=CC(=O)[C@]4(CC[C@@](C)([C@H]5CC[C@](O)(CC)[C@H](C)O5)O4)O3)[C@H](C)C[C@@H]2C)O1` (some centres not stated) yielded a growth of 39.4%. Compound `COc1cc(OC)c2c(=O)c(O)c(-c3ccccc3)oc2c1` has a growth of 54.3%. In the case of `COc1ccc(-c2cc(-c3ccccc3)nc(SCCCC(=O)NO)n2)cc1`, the growth is reported as 4.82% (active). Work on `COc1cc(-c2nn(-c3ccc(NC(=O)NCCNS(=O)(=O)c4ccc(F)cc4)cc3)cc2-c2ccncc2)ccc1Cl` yielded a growth of 11.6%. `Cc1[nH]c2ccccc2c1/C=N/Nc1ncnc2sc3c(c12)CCN(CC(=O)OC(C)(C)C)C3` was tested, and the growth was 46.5%. For `O=C1CSC(=S)N1/N=C/c1ccc(Cl)s1`, the growth was 102%. Compound `CCOC(=O)c1cc(C(=O)c2cc(OC)cc(OC)c2)n2nc(C)ccc12` has a growth of 29.5%. `CCCc1cn(CC(=O)Nc2nc3ccccc3s2)nn1` showed a growth of 110%. In the case of `CC(CN(C)C)Oc1ccc(OC(C)CN(C)C)c2c1C(=O)c1ccccc1C2=O` (configuration not stated), the growth is reported as 9.9% (active). With `CNS(=O)(=O)Oc1ccc(-c2sc3cc(OS(=O)(=O)NC)ccc3c2C(=O)c2ccc(OCCN3CCCCC3)cc2)cc1` the growth was 23.2%. `CN(C)CCOc1ccccc1NC1=C(Cl)C(=O)C(Nc2ccccc2OCCN(C)C)=C(Cl)C1=O` was tested, and the growth was -32.4% (active). `COc1cc(-c2nn(-c3cccc(NC(=O)CCNc4ccc(N5CCOCC5)cc4)c3)cc2-c2ccncc2)ccc1Cl` was tested, and the growth was 3.1% (active). Compound `C=CCSC(CC)(CC)C(=O)NC` has a growth of 93%. `Cc1c(Cl)cccc1NC(=O)CCCl` gave a growth of 85.3%. With `CC(=O)C1N=NCC1c1ccccc1` (configuration not stated) the growth was 96.7%. With `CCN(CC)CCOc1cccc2c1C(=O)c1cccc(OCCN(CC)CC)c1C2=O` the growth was 8.32% (active). Compound `CC(C)(C)OC(=O)CN1CCc2c(sc3ncnc(N/N=C/c4ccccc4Br)c23)C1` has a growth of 11.1%. `N#CCc1csc(Cc2ccccc2)n1` gave a growth of 101%. In the case of `Clc1ccc(C2=NN=C3C(Cc4ccccc4)=Nc4ccccc4N3C2)cc1`, the growth is reported as 61.3%. `CCN(CC)CC(=O)N(CC)c1ccc(C)c(Cl)c1` showed a growth of 65.1%.
